From PubChem BioAssay
Calb FLC = affects C. albicans growth with fluconazole | 300,000 compounds, 0.57% hits | growth inhibition, % (concentration not given with the values) | C. albicans CaCi-2 (fluconazole-resistant clinical isolate) + fluconazole, Alamar Blue growth, 48 h;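 active = growth inhibition above about 58% in most replicates, limit read from the data, passing the limit was not always enough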;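 note: all wells also contain fluconazole at 8 µg/ml as a sub-toxic cotreatment; 0% = median of DMSO wells and 100% = median of geldanamycin control wells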
ATG4B inhibitor = blocks human ATG4B protease cleavage of LC3 substrate | Q9Y4P1 | inhibition, % at 8.33 µM | 340,000 compounds, 0.51% hits | ATG4B cleavage of LC3-PLA2, NBD-HPC fluorescence, 1 h | AID 504462; in the data active = inhibition above about 40%
Target sequence (Q9Y4P1 whole entry, looked up): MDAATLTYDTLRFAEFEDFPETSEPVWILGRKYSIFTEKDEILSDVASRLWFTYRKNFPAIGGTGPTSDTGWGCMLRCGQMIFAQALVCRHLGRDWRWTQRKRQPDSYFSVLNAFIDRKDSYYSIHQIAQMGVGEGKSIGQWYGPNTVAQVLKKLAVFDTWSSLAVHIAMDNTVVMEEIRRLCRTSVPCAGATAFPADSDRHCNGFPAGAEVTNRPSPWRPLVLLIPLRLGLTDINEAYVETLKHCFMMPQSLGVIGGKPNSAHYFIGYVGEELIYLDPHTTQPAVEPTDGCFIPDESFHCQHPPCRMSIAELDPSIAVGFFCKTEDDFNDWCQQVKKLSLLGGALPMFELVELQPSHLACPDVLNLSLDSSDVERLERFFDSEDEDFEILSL
FAS TE block = blocks the thioesterase domain of human fatty acid synthase. P49327. recombinant FAS-TE, OMFH fluorogenic substrate, fluorescence endpoint. inhibition, % at 15 µM. 360,000 compounds, 0.67% hits;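 active = compounds whose normalised, plate-corrected inhibition of enzyme fluorescence in the single-dose primary screen is 50% or more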;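 note: 0% = DMSO with enzyme and 100% = substrate without enzyme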
NadD inh = blocks S. aureus nicotinate mononucleotide adenylyltransferase. purified NadD enzyme, colorimetric absorbance read-out. inhibition, % at 20 µM. 360,000 compounds, 0.78% hits. AID 602399; in the data active = inhibition above about 26%
Mot1-301 SUMO = SUMOylation pathway inhibition by Mot1-301 growth rescue; S. cerevisiae Mot1-301 growth rescue, ATP luminescence, 38.5C; percent above DMSO median, 100 means doubled; growth rescue, % at 18.8 µM; 320,000 compounds, 1% hits; AID 2716;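 active = every valid replicate shows activation above 250% relative to neutral control wells; inactive = the rest, any valid replicate at or below 250%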;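 note: OY570 slx delta 5 strain wells were the positive control but not used for scaling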
ATG4B confirm = confirmation of human ATG4B inhibitors. shares compounds with ATG4B inhibitor. AID 504757. 320 compounds, 92% hits. inhibition, % at 8.33 µM. ATG4B protease fluorescent substrate cleavage assay; in the data active = inhibition above about 39%
PLA2 ctr = PLA2 (human) inhibition in ATG4B counter-screen; shares compounds with ATG4B inhibitor; purified PLA2, NBD-C6-HPC fluorescence, 45 min; inhibition, % at 8.33 µM; 1,600 compounds, 66% hits; AID 588402; in the data active = inhibition above about 50%
Target sequence (P04054 whole entry, looked up): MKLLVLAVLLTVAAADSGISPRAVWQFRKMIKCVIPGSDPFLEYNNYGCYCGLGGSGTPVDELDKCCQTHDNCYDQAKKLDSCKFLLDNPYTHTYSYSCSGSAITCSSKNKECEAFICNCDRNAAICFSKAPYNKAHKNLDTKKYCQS
Starred values were filed as active, the others as inactive; ? = inconclusive; . = no result given. The list is not random: actives were taken first. Their share in the collection is about 3.1%.

SMILES	Calb FLC	ATG4B inhibitor	FAS TE block	NadD inh	Mot1-301 SUMO	PLA2 ctr	others
Cc1cc2c(OCC(O)CNC(C)(C)C)cccc2[nH]1 (stereo not given)	-2.1	-13.4	-5.1	5.4	0.4	.
O=c1cc(-c2ccccc2Cl)oc2c(NS(=O)(=O)c3cc(Cl)cc(Cl)c3O)ccc(O)c12	?	101.0*	67.5*	15.2	-16.9	102.8*
Cc1cc(C(=O)CCC(=O)N(C)CC2COc3ccccc3O2)c(C)s1 (stereo not given)	.	.	11.8	3.2	.	.
CC(=O)N1CCN(S(=O)(=O)c2cccc(C(=O)NCCC3=CCCCC3)c2)CC1	0.3	0.2	-2.8	0.9	313.5	.
O=C1c2ccccc2C(=O)N1CCSc1nncs1	-7.7	2.7	-5.1	7.7	5.1	.
O=C(c1ccc2c(=O)n(Cc3ccc4c(c3)OCO4)c(=S)[nH]c2c1)N1CCCCC1	-17.6	54.9*	-6.6	11.1	-12.6	8.0
O=C(NC1CCCC1)c1ccccc1OCc1ccccc1	1.0	65.6*	13.7	-6.9	.	73.1*
O=C(NNc1ccc(C2CCCCC2)cc1)C(O)(c1ccccc1)c1cccs1 (stereo not given)	16.6	67.3*	20.1	-6.7	93.7	70.1*
Oc1ccc(CN2CCN(c3ccccc3)CC2)c2cccnc12	-6.8	-3.8	8.5	2.6	0.0	.
CCCCC(CC)CN=C(N)NC(N)=NCCCCCCN=C(N)NC(N)=NCC(CC)CCCC (stereo not given)	.	69.5*	-36.9	15.0	-54.6	23.3	ATG4B confirm=14.3
O=C1Nc2ccc(Cl)cc2C12Nc1ccccc1-c1nnc(SCc3ccccc3F)nc1O2 (stereo not given)	2.6	49.5*	-3.1	3.9	-0.9	63.2*
CCC(C)N(C(=O)COc1ccc(Br)cc1C=O)C1CCS(=O)(=O)C1 (stereo not given)	-9.0	42.2*	-5.9	2.4	7.9	47.7	ATG4B confirm=57.1*
CCC(C)NS(=O)(=O)c1ccc(OCC(=O)NCc2ccccn2)cc1 (stereo not given)	-4.1	11.2	-4.7	-1.8	3.9	.
Cc1ccc(C(=O)Nc2ccncc2)cc1[N+](=O)[O-]	-7.7	-1.3	0.2	2.2	23.2	.
O=C(O)/C=C/c1cccc2c1OCCO2	1.2	-4.5	-4.0	0.1	-21.6	.
COc1ccc2c(c1OC)C(=O)OC2Nc1nc(-c2cccc([N+](=O)[O-])c2)cs1 (stereo not given)	9.4	52.0*	6.6	-7.8	0.3	70.8*
Cc1ccc(N2CC(O)=C(c3nc4ccccc4c(=O)[nH]3)C2=N)cc1C	-7.1	45.8*	14.6	15.6	16.1	38.3
CC(=O)Cn1cnc2sc(-c3ccccc3)cc2c1=O	-0.4	-15.1	-4.2	-0.4	-1.0	.
C[C@@H]1CC[C@]2(C(=O)O)CC[C@]3(C)C(=CCC4[C@]56CC[C@@](O)(OC5)C(C)(C)C6CC[C@]43C)C2[C@H]1C (stereo not given in full)	.	-16.7	13.7	4.7	-8.6	.
O=S(=O)(c1ccc(F)cc1)N1CCC2(CC1)OCCN2S(=O)(=O)c1cccs1	1.2	0.8	18.2	-8.0	-17.7	.
COc1ccc(Cc2nnc(NCCO)[nH]c2=O)cc1OC	0.0	0.2	-1.3	-3.6	1.2	.
Cn1c(SCC(N)=O)nnc1-c1ccc(C(C)(C)C)cc1	21.6	-3.1	0.5	0.1	-2.7	.
C=C(C)[C@H]1CC=C(C)/C(=N/NC(=O)CNc2ccccc2OC)C1	1.7	18.1	6.8	-6.2	14.0	.
CCc1ccccc1NC(=S)/N=C(\N)Nc1nc(C)c2cc(C)ccc2n1	8.0	79.7*	17.6	11.2	23.9	82.0*
O=C(O)c1cc2c(cc1NC(=O)c1ccccc1C(F)(F)F)OCCCO2	-8.8	62.9*	-5.3	5.1	-3.0	63.3*
SMILES	Calb FLC	ATG4B inhibitor	FAS TE block	NadD inh	Mot1-301 SUMO	PLA2 ctr	others
CCc1ccc(Oc2nnnn2-c2ccc(C(N)=O)cc2)cc1	-1.1	59.6*	32.7	-7.4	.	90.9*
COc1ccc(NC(=O)C2CCCN2C(=O)OC(C)(C)C)cc1 (stereo not given)	8.4	-8.1	-2.2	5.2	-22.0	.
COc1ccc(Br)cc1CNC(=O)C1CCN(S(=O)(=O)N2CCC(C)CC2)CC1	-3.4	42.1*	9.4	-1.3	7.1	42.1	ATG4B confirm=66.7*
CCOC(=O)N=Nc1c(O)n(CC(=O)OC)c2ccccc12	-11.0	-3.1	-11.5	-1.6	-13.8	.
CCN1CCN(c2c(Cl)cccc2NC(=O)c2ccc3c(c2)OCCO3)CC1	3.9	64.9*	-6.3	-1.4	0.7	66.8*
O=C(Nc1cccc2ncccc12)c1cc([N+](=O)[O-])ccc1Cl	-7.8	-1.0	1.2	1.6	0.4	.
Cc1cc(OC(=O)c2cccs2)ccc1C(C)C	-5.7	42.5*	14.0	-0.9	13.9	46.7	ATG4B confirm=49.1*
CCOc1ccc(/C=N/NC(=O)c2nnn(-c3nonc3N)c2-c2ccc(OCC)cc2)cc1	13.3	-5.2	1.9	2.4	77.1	.
CCN(CC)CCOc1ccc2c(c1)C(=NO)c1cc(OCCN(CC)CC)ccc1-2	3.9	-8.2	-11.1	-7.9	6.8	.
O=C(O)c1cccc(-n2cccc2/C=C2\SC(=O)N(Cc3ccccc3F)C2=O)c1	24.3	40.2*	-27.9	17.8	3.4	57.4*
COC(=O)COc1ccc(-c2ccc(F)cc2)cc1C=O	-19.2	43.4*	0.9	-0.5	217.0	59.1*
Cc1c(CCOC(=O)C23CC4(C)CC(C)(CC(C)(C4)C2)C3)sc[n+]1CC(=O)c1ccccc1	112.8*	46.8*	2.3	16.1	-6.2	47.2	ATG4B confirm=50.9*
CCOc1ccc(OCC(=O)N(CCC2=CCCCC2)c2c(N)n(Cc3ccccc3)c(=O)[nH]c2=O)cc1	-3.4	.	-3.3	2.3	.	.
O=C(c1cc2cc(Cl)ccc2[nH]1)N1CCN(Cc2ccc3c(c2)OCO3)CC1	1.0	8.6	16.0	3.7	59.2	.
OCCNc1nc(SCc2ccccc2)nc2sc3c(c12)CCC3	4.8	69.1*	23.3	1.2	.	90.3*
Cc1ccc(C(C)NC(=S)NCc2ccc(F)cc2)c(C)c1 (stereo not given)	-11.9	43.6*	19.7	0.4	0.9	51.6*
O=C(NC1CCN(Cc2ccccc2)CC1)c1ccccc1OCc1ccccc1	11.3	56.0*	12.8	-7.1	-4.8	62.3*
Cc1c(NS(=O)(=O)c2cccs2)cccc1-c1nc2cccnc2s1	9.7	-7.8	-1.0	-0.6	-11.3	.
Fc1ccc(CNC(=S)NCc2ccc(F)cc2)cc1	1.6	41.5*	5.4	5.2	-0.8	45.2	ATG4B confirm=69.1*
O=C(/C=C/c1ccc(Cl)cc1)N1CCN(c2c(Cl)cccc2[N+](=O)[O-])CC1	?	43.8*	38.6	-2.6	4.4	47.3
CC(C)OCCCNC(=O)c1cc(-c2cccnc2)nc2ccccc12	12.9	-5.9	-1.4	-2.4	-7.2	.
